This is part of a sample that, as a whole, favours compounds with a hit. Of some 83,000 tested, about 20% had one in any assay.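 The test compound was applied at a single concentration to cells in 96-well plates for 48 hours, and percent growth was recorded.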 Unmarked numbers belong to inactive results. Activity calls are given as the source filed them. The calls were made as follows: active = growth percent below 10; inactive = the rest.

In this assay the test system is HL-60(TB) leukemia. Put plainly: NCI-60 one-dose screen, 48 h (100 = growth as untreated, 0 = no growth, -100 = all killed). The note with it: 10 µM unless noted.
As for `CCCCOc1ccc(NC(=O)n2nc(NC(C)=O)c3cc(NC(C)=O)ccc32)cc1`, the growth is 72.9%.
The result for `O=C(/C=C\c1ccccc1)N1c2ccccc2CC1c1c[nH]c2ccccc12` (stereo unspecified) reads 73.5%.
For the compound `CCOC(=O)c1c(NC(=O)c2ccc(OC)cc2)sc2c(CN(C)C)c(O)ccc12`, the growth is 1.3% (active).
The result for `O=C1/C(=C/c2ccccc2O)N=C2SCCCN12` reads 108%.
For `O=C(Cn1cc(CN2C(=O)c3ccccc3S2(=O)=O)nn1)Nc1cccc(Cl)c1`, the growth is 103%.
On to `CCCCCCCCCCCCCCCC[N+]1(C)CCCC1c1cccnc1` (stereo unspecified), for which the growth is 1.61% (active).
With `COc1cc2ncnc(Nc3ccc(OCc4cccc(F)c4)c(Cl)c3)c2cc1NC(=O)C1CCCC1` the figure was 99%.
The result for `Cc1nc2sc(C(=O)Nc3cccc(Br)c3)c(N)c2cc1C(O)c1ccccc1` (stereo unspecified) reads -27.4% (active).
For `CCc1cccc2c1S/C(=C/c1ccc(OC)cc1)C2=O`, the growth is 5.21% (active).
Take `CN(C)CC(CN(C)C)C(O)c1ccccc1` (stereo unspecified): the growth was 99.8%.
`CCNC(=O)Oc1ccc(/C(=C(/CC)Cc2ccccc2)c2ccc(OCCN3CCCC3)cc2)cc1`: the growth was 69.2%.
The result for `Cc1cccc(C)c1NCc1nnc(-c2ccco2)o1` reads 97.5%.
Regarding `COc1cccc(-c2cnco2)c1OCc1c(C)c(COc2c(OC)cccc2-c2cnco2)c(C)c(COc2c(OC)cccc2-c2cnco2)c1C`, the growth was 76.4%.
With `COc1cc(-c2nn(-c3cccc(NC(=O)Nc4ccc(Cl)c(Cl)c4)c3)cc2-c2ccncc2)ccc1Cl` the figure was -18.1% (active).
The result for `COc1cc2c(=O)n(CC3CCCCC3)c3c4cc[nH]c4ncc3c2cc1OC` reads 42.9%.
With `COc1cc(/C=C/CO)cc(OC)c1O[C@@H]1O[C@H](CO)[C@@H](O)[C@H](O)[C@H]1O` the figure was 85.9%; with `Cc1ccc2c(Cn3cc(CSc4nc5ccccc5o4)nn3)cc(=O)oc2c1`, 109%; with `CC(C)N1CC(=O)N2CSCC2C1=O` (stereo unspecified), 102%.
As to `CC(=O)OCC(=O)[C@@]1(O)CC[C@H]2[C@@H]3CC(=C(Br)Br)C4=CC(=O)CC[C@]4(C)[C@H]3C(=O)C[C@@]21C`, the growth is 90.1%.
As for `CC(=Nc1ccccc1)C1=C(O)C(Cc2cccc(F)c2)NC1=O` (stereo unspecified), the growth was -15.2% (active).
On to `COc1cc(C(F)(F)F)ccc1-c1cc(-c2ccc(F)cc2)n[nH]1`, for which the growth was 115%.
Take `CC1CCc2c(sc(NC(=O)CSc3nnc4ccccn34)c2C(N)=O)C1` (stereo unspecified): the growth is 74.9%.
As to `O=C(O)CSCC(=O)Nc1cc(C(F)(F)F)ccc1Cl`, the growth is 102%.
The result for `C#CCOc1ccc2ncnc(Nc3ccc(NC(=O)C=C)cc3)c2c1` reads -52.5% (active).
The result for `S=c1[nH]nc(Cc2ccccc2)c(=S)[nH]1` reads 98.5%; that for `COc1cc(OC)c(C(=O)C(CN(C)C)CN(C)C)cc1OC`, -63.5% (active).

The values above are taken from PubChem BioAssay (NCI).
